Experimental data taken from PubChem BioAssay (Tox21).
Results filed as inconclusive are left out. Unmarked numbers belong to inactive results. Active and inactive are the calls of the source. Calls come from the whole dose curve.

The compounds below were run against Progesterone receptor (Homo sapiens) (UniProt P06401) (assay: qHTS assay to identify small molecule agonists of the progesterone receptor (PR) signaling pathway (AID 1346784; note: nearly all actives have a fitted effect of over 30% in size)). Details: PR-UAS-bla HEK293T, beta-lactamase FRET ratio, 16 h; series mostly up to 92.4 µM; activation: at the top concentration.
Excerpt: U.S. Tox21 Program National Center for Advancing Translational Sciences [NCATS] NIH Chemical Genomics Center [NCGC] U.S. Environmental Protection Agency [EPA] National Institutes of Environmental Health Sciences [NIEHS] National Toxicology Program [NTP] U.S. Food and Drug Administration [FDA] […] Endocrine disrupting chemicals (EDCs) and their interactions with steroid hormone receptors like PR causes disruption of normal endocrine function. To identify the compounds that activate PR signaling, a PR-UAS-bla GripTite cell line i.e. PR-UAS-bla HEK 293T (Invitrogen, Carlsbad, CA, USA) containing a beta-lactamase reporter gene under the control of an Upstream Activator Sequence (UAS) was used to screen Tox21 10K compound library.
Tox21 Assay Protocol Summary: PR-UAS-bla HEK 293T cells were dispensed at 3,000 cells/5 uL of assay medium containing 2% charcoal stripped FBS per well into black wall/clear-bottom 1536-well plates using a Multidrop Combi (ThermoFisher Scientific, Waltham, MA) dispenser. After the assay plates were incubated at a 37C and 5% CO2 for 6hr, 23 nL of compounds dissolved in DMSO, positive controls or DMSO only was transferred to the assay plate by a Pintool station (Kalypsys, San Diego, CA). The plates were incubated at 37C and 5% CO2 for 16hr. Then 1 uL of LiveBLAzer B/G FRET substrate was added using a BioRAPTR FRD (Flying Reagent Dispenser, Aurora Discovery, San Diego, CA). After the plates were incubated at room temperature for 2 hours, fluorescence intensity was measured by an Envision plate reader (PerkinElmer, Shelton, CT).
% is set by controls: 0 for no effect and ±100 for the full control effect; potency is the fitted concentration of half-maximal effect.

Chain of Progesterone receptor (Homo sapiens) (P06401 whole entry, looked up): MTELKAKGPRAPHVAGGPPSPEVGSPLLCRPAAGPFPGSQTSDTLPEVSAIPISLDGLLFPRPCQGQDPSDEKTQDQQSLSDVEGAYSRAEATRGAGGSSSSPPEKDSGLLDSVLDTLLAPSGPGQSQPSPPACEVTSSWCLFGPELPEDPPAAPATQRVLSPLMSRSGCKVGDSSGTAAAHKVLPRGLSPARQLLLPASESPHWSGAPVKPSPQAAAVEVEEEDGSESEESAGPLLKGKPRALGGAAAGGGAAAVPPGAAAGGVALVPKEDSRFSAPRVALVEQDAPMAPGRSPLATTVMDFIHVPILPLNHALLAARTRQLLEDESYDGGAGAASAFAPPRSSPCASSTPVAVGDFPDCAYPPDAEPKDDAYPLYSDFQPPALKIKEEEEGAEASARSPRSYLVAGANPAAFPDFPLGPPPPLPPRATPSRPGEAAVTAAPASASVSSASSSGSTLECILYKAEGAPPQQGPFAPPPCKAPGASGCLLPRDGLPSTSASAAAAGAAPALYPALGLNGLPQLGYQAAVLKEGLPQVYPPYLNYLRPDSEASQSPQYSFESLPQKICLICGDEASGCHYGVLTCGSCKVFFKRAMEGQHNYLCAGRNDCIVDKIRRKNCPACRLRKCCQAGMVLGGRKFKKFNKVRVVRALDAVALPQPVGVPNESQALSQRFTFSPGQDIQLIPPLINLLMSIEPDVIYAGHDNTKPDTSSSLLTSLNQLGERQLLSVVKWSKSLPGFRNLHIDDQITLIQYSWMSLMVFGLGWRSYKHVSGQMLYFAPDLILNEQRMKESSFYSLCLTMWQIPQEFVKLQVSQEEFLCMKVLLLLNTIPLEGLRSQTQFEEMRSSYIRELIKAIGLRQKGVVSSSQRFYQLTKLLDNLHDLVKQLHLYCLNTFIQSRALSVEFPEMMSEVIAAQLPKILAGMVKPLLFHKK

| SMILES | activation | Potency |
| --- | --- | --- |
| CCOC(=O)OCC | -0.213% |  |
| CC1=NN(c2ccc(C(=O)O)cc2)C(=O)C1 | -1.37% |  |
| Nc1ccc(C(=O)OCCCOC(=O)c2ccc(N)cc2)cc1 | -0.421% |  |
| Nc1nc(Cl)nc2c1ncn2[C@@H]1O[C@H](CO)[C@@H](O)[C@@H]1F | -4.79% [at 42.5 µM] |  |
| Cc1cc(O)c2c(O)c3c(O)cccc3cc2c1 | 0.0588% [at 42.5 µM] |  |
| NCC1CCCC(CN)C1 (stereo not given) | -0.31% |  |
| Oc1ccc(Nc2ccccc2)cc1 | -6.59% |  |
| CSc1ccc(Oc2ccc(S(N)(=O)=O)cc2CN(C)C)cc1C | -8.84% |  |
| CO[Si](C)(OC)OC | -0.386% |  |
| CCC(C)(C)C1CCC(O)CC1 (stereo not given) | 0.651% |  |
| O=C(CCCN1CCN(c2ccc(F)cc2)CC1)NC1c2ccccc2CSc2ccccc21 (stereo not given) | 8.53% [at 42.5 µM] |  |
| CCOc1cc(N)c(Cl)cc1C(=O)NCC1CN(Cc2ccc(F)cc2)CCO1 (stereo not given) | -0.181% [at 42.5 µM] |  |
| O=S1OCCO1 | -0.311% |  |
| CCCOCCOCCO | -2.79% |  |
| O=C(NCCCN1CCOCC1)c1ccc(Cl)cc1 | -2.13% [at 42.5 µM] |  |
| CCCC(=O)O[C@]1(C(=O)COC(=O)CC)CC[C@H]2[C@@H]3CCC4=CC(=O)CC[C@]4(C)[C@H]3[C@@H](O)C[C@@]21C | 3.7% [at 19 µM] |  |
| CCCCC(=O)O[C@]1(C(=O)CO)[C@@H](C)C[C@H]2[C@@H]3CCC4=CC(=O)C=C[C@]4(C)[C@@]3(F)[C@@H](O)C[C@@]21C |  | 1.9 nM (active) |
| NC(=O)Cn1c(=O)cc(CCN2CCN(c3nccc4sccc34)CC2)c2ccc(F)cc21 | -3.04% |  |
| CNC(=O)N(c1ccccc1)c1ccccc1 | -0.212% |  |
| CCn1cc(C(=O)O)c(=O)c2cc(F)c(N3CCNCC3)nc21 | -1.79% [at 42.5 µM] |  |

| SMILES | activation | Potency |
| --- | --- | --- |
| CC(CCO)CCc1ccccc1 (stereo not given) | -1.2% |  |
| CCOC(=O)c1ccccc1C | 0.023% |  |
| Cc1ccc(/C=N/n2c(-c3ccccc3)csc2=S)cc1 | -0.637% [at 42.5 µM] |  |
| CCCCCCCCCCCC(=O)[O][Sn]([CH2]CCC)([CH2]CCC)[O]C(=O)CCCCCCCCCCC | 1.35% [at 42.5 µM] |  |
| O=C(N[C@@H](c1ccccc1)[C@@H]1CCCCN1)c1cccc(C(F)(F)F)c1Cl | -11.2% |  |
| O=C1OCCN1/N=C/c1ccc([N+](=O)[O-])o1 | 6.1% [at 42.5 µM] |  |
| Cc1occc1C(=O)Nc1ccc(C(=O)N2CCC(F)(F)/C(=C\C(=O)N3CCC(N4CCCCC4)CC3)c3ccccc32)cc1 | -5.91% [at 42.5 µM] |  |
| CCCC1C(CC)=CC(CC)=CN1c1ccccc1 (stereo not given) | 8.94% |  |
| CC1=CC(O)CC(C)(C)C1 (stereo not given) | 0.158% |  |
| C=C(C)C(=O)OCCOC(=O)CC(C)=O | 0.411% |  |
| N#C/C(=C1\SCC(c2ccccc2Cl)S1)n1ccnc1 (stereo not given) | -0.127% [at 42.5 µM] |  |
| CCCCCCCC/C=C\CCCCCCCC(=O)OC(CO)CO | -0.732% |  |
| CC(=O)CC(c1ccc([N+](=O)[O-])cc1)c1c(O)c2ccccc2oc1=O (stereo not given) | -3.61% [at 42.5 µM] |  |
| COc1ccc([C@@H]2Sc3ccccc3NC(=O)[C@@H]2O)cc1 | 5.2% [at 42.5 µM] |  |
| CCC(=O)OC/C=C/c1ccccc1 |  | inactive |
| C[Si](NC1CCCCC1)(NC1CCCCC1)NC1CCCCC1 | -3.5% |  |
| O=C(N/N=C/c1ccc([N+](=O)[O-])o1)c1ccc(O)cc1 | 9.39% [at 42.5 µM] |  |
| CC1=C(C=O)C(C)(C)CCC1 | 0.422% |  |
| CC(C)CCCCCOC(=O)CCCCC(=O)OCCCCCC(C)C | 0.142% |  |
| CN(C)C(=O)Nc1ccc(Oc2ccc(Cl)cc2)cc1 | -2.99% |  |
